Measurements from PubChem BioAssay (EPA / NIEHS).
Results filed as inconclusive are left out. Active and inactive are the calls of the source. The calls were made as follows, unless noted: active = hit-call score of the fitted dose curve at least 0.9, where 1 is the maximum; inconclusive = response in the unintended direction; inactive = score below 0.9.

Experiments:
[1] = read-out: xenobiotic metabolism (CYP1A2), CYP1A2 (gene 1544); test: CLD_CYP1A2_48hr: CellzDirect (CLD) Gene Expression Assay for xenobiotic metabolism (CYP1A2) at 48 hours (AID 2283703)
Summary of the method: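 Primary human hepatocytes from two donor preparations were dosed daily for two days at multiple concentrations in 0.2% DMSO vehicle. CYP1A2 mRNA was measured at 48 hours by chemiluminescent quantitative nuclease protection assay, with gain of signal fitted versus DMSO and cytotoxicity annotated from morphology.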

[2] = read-out: alkyl and aryl transferase (GSTA2), GSTA2 (gene 2939); test: CLD_GSTA2_48hr: CellzDirect (CLD) Gene Expression Assay for alkyl and aryl transferase (GSTA2) at 48 hours (AID 2283708);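 also: active means mRNA induction above DMSO vehicle baseline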
Summary of the method: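 Primary human hepatocytes dosed daily for two days (0.2% DMSO vehicle), harvested at 48 h. GSTA2 mRNA induction measured by quantitative nuclease protection assay with chemiluminescent imaging, fitted for gain of signal relative to DMSO.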

[3] = CEETOX_H295R_MTT_cell_viability: Viability Assessment in the CeeTox HT-H295R MTT Assay (AID 2283718; active = hit-call score of the fitted dose curve at least 0.9, where 1 is the maximum; inactive = score below 0.9)
Summary of the method: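 H295R cells prestimulated 48 h with 10 uM forskolin, then exposed 48 h to test chemical (0.1% DMSO final). Viability by MTT (0.5 mg/ml, 4 h, 37 C), absorbance 570/650 nm; percent change versus DMSO, bidirectional fit.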

[4] = Tanguay_ZF_120hpf_ActivityScore_legacy: (Legacy) Oregon State University Tanguay Lab 120 Hour Post-fertilization zebrafish Assay Score for Activity (AID 2283742);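 as to AC50: static exposure from 6 hpf until 120 hpf at 28 °C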
Summary of the method: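 Tropical 5D wild-type zebrafish embryos, dechorionated with pronase at 4 hpf, were exposed singly from 6 hpf to 120 hpf statically at 28C in 0.64% DMSO. Malformations and mortality were scored as binary by brightfield, with the activity score combining 18 morphology components.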

[5] = read-out: xenobiotic metabolism (CYP1A1), CYP1A1 (gene 1543); test: CLD_CYP1A1_48hr: CellzDirect (CLD) Gene Expression Assay for xenobiotic metabolism (CYP1A1) at 48 hours (AID 2283705)
Summary of the method: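 Primary human hepatocytes from two donors dosed daily for two days at multiple concentrations, 0.2% DMSO vehicle; CYP1A1 mRNA induction at 48 h by qNPA chemiluminescence. Cytotoxicity noted by phase-contrast morphology.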

[6] = read-out: glucuronosyltransferase (UGT1A1), UGT1A1 (gene 54658); test: CLD_UGT1A1_48hr: CellzDirect (CLD) Gene Expression Assay for glucuronosyltransferase (UGT1A1) at 48 hours (AID 2283709);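 also: actives increase expression relative to DMSO so potency refers to induction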
Summary of the method: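 Human primary hepatocytes dosed daily for two days (0.2% DMSO vehicle), harvested at 48 h. UGT1A1 mRNA induction measured by quantitative nuclease protection assay with chemiluminescence; gain of signal versus DMSO; cytotoxicity flagged from morphology.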

[7] = STM_H9_OrnithineISnorm_perc: Stemina devTOX quickPredict H9 human embryonic stem cell (hESC)-based Assay for Ornithine (ORN) Metabolite Biomarker, Normalized (AID 2283712; active = hit-call score of the fitted dose curve at least 0.9, where 1 is the maximum; inactive = score below 0.9;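 also: ornithine released into spent medium during last day measured by mass spectrometry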)
Summary of the method: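 Undifferentiated H9 hESCs exposed 72 h with daily media and compound renewal; final 24-h conditioned medium analysed by UPLC-HRMS. Ornithine peak area normalised to spiked C13 standard and to median 0.1% DMSO control; viability by CellTiter-Fluor.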

[8] = STM_H9_CystineISnorm_perc: Stemina devTOX quickPredict H9 human embryonic stem cell (hESC)-based Assay for Cystine (CYSS) Metabolite Biomarker, Normalized (AID 2283713; active = hit-call score of the fitted dose curve at least 0.9, where 1 is the maximum; inactive = score below 0.9)
Summary of the method: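 Undifferentiated H9 hESCs exposed 72 h, compound and media replaced every 24 h; final 24-h media analysed by UPLC-HRMS. Cystine normalized to C13 spike-in standard and median 0.1% DMSO control.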

[9] = STM_H9_OrnCyssISnorm_ratio: Stemina devTOX quickPredict H9 human embryonic stem cell (hESC)-based Assay for Ornithine (ORN):Cystine (CYSS) Ratio (AID 2283714)
Summary of the method: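 Undifferentiated H9 hESCs were exposed to compound for 72h with media and chemical replaced every 24h. Final 24-h conditioned media were deproteinized and analysed by UPLC-HRMS. ORN and CYSS peak areas were normalized to C13 internal standards and the ratio taken versus 0.1% DMSO.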

[10] = CLD_ACTIN_48hr: CellzDirect (CLD) Gene Expression Assay for Baseline Control (Actin) at 48 hours (AID 2283702)
Summary of the method: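 Primary human hepatocytes (two donor preparations) dosed daily for two days with ToxCast chemicals at multiple concentrations versus 0.2% DMSO vehicle; harvested at 48 h. Actin mRNA measured as a background control by quantitative nuclease protection assay with chemiluminescence.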

[11] = read-out: HMG-CoA synthase (HMGCS2), HMGCS2 (gene 3158); test: CLD_HMGCS2_48hr: CellzDirect (CLD) Gene Expression Assay for HMG-CoA synthase (HMGCS2) at 48 hours (AID 2283711)
Summary of the method: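 Primary human hepatocytes from two donors dosed daily for two days, 0.2% DMSO vehicle. HMGCS2 mRNA measured 48 h after dosing by quantitative nuclease protection assay with chemiluminescent read-out; induction fitted relative to DMSO, cytotoxicity flagged by microscopy.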

[12] = read-out: sulfotransferase (SULT2A), SULT2A1 (gene 6822); test: CLD_SULT2A_48hr: CellzDirect (CLD) Gene Expression Assay for sulfotransferase (SULT2A) at 48 hours (AID 2283710);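 also: hits raise SULT2A1 transcript above the 0.2% DMSO vehicle baseline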
Summary of the method: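 Primary human hepatocytes (two donor preparations) dosed daily for two days with chemicals at multiple concentrations, vehicle 0.2% DMSO; SULT2A1 mRNA induction at 48 h by quantitative nuclease protection assay, chemiluminescent read-out, fitted for gain of signal versus DMSO.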

[13] = ArunA_CellTiter_hNC: Viability Assessment in the ArunA Biomedical's Oris Neural Crest (hNC) Cell Migration Assay (AID 2283752)
Summary of the method: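 Human H9-derived neural crest cells plated on Matrigel (60,000/well) with LIF and bFGF, incubated 16 h, then exposed 72 h to chemical in test medium. Viability measured with CellTiter Aqueous One reagent; loss of signal versus DMSO.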

[14] = ArunA_CellTiter_hNP: Viability Assessment in the ArunA Biomedical's Oris Neural Crest (hNC) Cell Migration Assay (AID 2283753)
Summary of the method: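 H9-derived hNP1 neuroprogenitors, 60,000/well on Matrigel, cultured 16 h, then 72 h chemical exposure in test medium. Cell titer via CellTiter Aqueous One; positive-direction fit vs DMSO.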

[15] = ArunA_Migration_hNP: ArunA Biomedical's Oris Neuroprogenitor (hNP) Cell Migration Assay (AID 2283754)
Summary of the method: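 Human H9-derived hNP1 neuroprogenitors on Matrigel with LIF/bFGF, plated around seeding stoppers for 16 h at 37C; stoppers removed at start of 72 h chemical exposure. Calcein-AM staining, fluorescence 494/517 nm in detection zone; loss-of-signal vs DMSO; cytochalasin D control.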

[16] = ArunA_Migration_hNC: ArunA Biomedical's Oris Neural Crest (hNC) Cell Migration Assay (AID 2283755)
Summary of the method: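 Human H9-derived neural crest stem cells, 60,000/well on Matrigel, 16 h at 37C, then 72 h chemical exposure after seeding-stopper removal. Migration into detection zone read as calcein-AM fluorescence (ex494/em517), relative to DMSO.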

[17] = read-out: Cytochrome P450 2C9 (Homo sapiens) (UniProt P11712); test: CLD_CYP2C9_48hr: CellzDirect (CLD) Gene Expression Assay for xenobiotic metabolism (CYP2C9) at 48 hours (AID 2283701; active = hit-call score of the fitted dose curve at least 0.9, where 1 is the maximum; inactive = score below 0.9)
Summary of the method: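 Primary human hepatocytes (two donor preparations) dosed daily for two days with test chemicals, 0.2% DMSO vehicle; harvested at 48 h. mRNA induction quantified by qNPA chemiluminescence, fitted for gain of signal against DMSO baseline; cytotoxicity annotated from phase-contrast morphology.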

[18] = system: Thyroperoxidase (TPO), gene 445522; test: CCTE_Simmons_GUA_TPO: CCTE's Guaiacol Assay for Thyroperoxidase (TPO) Inhibition, Simmons Lab (AID 2283750)
Summary of the method: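 Porcine thyroid microsomes (25 ug) in 200mM potassium phosphate, preincubated 30 s at 37C with compound (8 concentrations, 5 nM–87.5 uM) and 35mM guaiacol; 1mM H2O2 starts reaction. Absorbance change at 450nm over first 80 s; loss of signal versus DMSO, three replicates.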

Measured: AC50

Nc1cnn(-c2ccccc2)c(=O)c1Cl
inactive: [2] | [3] | [4]
active: [1] 4.24 µM

N#Cc1c[nH]cc1-c1cccc2c1OC(F)(F)O2
inactive: [6]
active: [1] 2.37 µM | [5] 31.8 µM | [7] 38.3 µM | [8] 29.4 µM | [9] 32.8 µM | [4] 26.9 µM

O=P(O)(O)CCCl
inactive: [10] | [1] | [6] | [4]
active: [11] 0.000456 µM

CCCCOCN(C(=O)CCl)c1c(CC)cccc1CC
active: [1] 9.38 µM | [5] 11.5 µM
inactive: [10] | [6] | [4]

Nc1c(Cl)c(Cl)nc(C(=O)O)c1Cl
inactive: [10] | [5] | [6] | [4]
active: [1] 5.16 µM

CC(C)=CC1C(C(=O)OCc2coc(Cc3ccccc3)c2)C1(C)C (stereo not given)
inactive: [1] | [6] | [12] | [4]

CS(=O)(=O)c1cc(C(F)(F)F)ccc1C(=O)c1cnoc1C1CC1
active: [1] 20 µM | [7] 0.0772 µM
inactive: [6] | [12] | [11] | [8] | [4]

COc1ccc(-c2ccccc2)cc1NNC(=O)OC(C)C
active: [1] 0.127 µM | [7] 42.1 µM | [8] 30.5 µM | [9] 36.1 µM
not listed: [2] | [3] | [5] | [17] | [18]
inactive: all other assays above

CC(C)NC(=O)N1CC(=O)N(c2cc(Cl)cc(Cl)c2)C1=O
inactive: [6] | [3] | [4]
active: [1] 4.68 µM | [5] 12.3 µM

CC(C)N1C(=O)c2ccccc2NS1(=O)=O
inactive: [10] | [1] | [6] | [11] | [4]

CC(C)Nc1nc(Cl)nc(NC(C)C)n1
active: [1] 2.76 µM | [6] 5.88 µM | [7] 0.0393 µM | [8] 5.93 µM | [9] 5.16 µM
inactive: [12] | [3] | [4]

COC(=O)N(C(=O)N1CO[C@@]2(C(=O)OC)Cc3cc(Cl)ccc3C2=N1)c1ccc(OC(F)(F)F)cc1
active: [1] 4.25 µM | [5] 2.72 µM
inactive: [6] | [4]

O=c1n(Cl)c(=O)n(Cl)c(=O)n1Cl
inactive: [17] | [1] | [6] | [4]

CC(C)(C)C(=O)C(Oc1ccc(Cl)cc1)n1cncn1 (stereo not given)
inactive: [6] | [7] | [3]
active: [1] 12.9 µM | [5] 8.65 µM | [8] 34.3 µM | [9] 71.8 µM | [4] 33.6 µM

Cn1c(-c2ccccc2)cc(-c2ccccc2)[n+]1C
inactive: [10] | [5] | [12] | [4]
active: [7] 25.3 µM | [8] 10.9 µM | [9] 20 µM

CCC(C)n1c(=O)[nH]c(C)c(Br)c1=O (stereo not given)
inactive: [6] | [7] | [8] | [3] | [4]
active: [1] 11.8 µM

COCC(C)N(C(=O)CCl)c1c(C)csc1C (stereo not given)
active: [4] 29.2 µM
inactive: [6]

COCc1cnc(C2=NC(C)(C(C)C)C(=O)N2)c(C(=O)O)c1 (stereo not given)
inactive: [1] | [6] | [7] | [8] | [9] | [3] | [4] | [13] | [14] | [16]

CCN(CC)c1nc(C)cc(OP(=S)(OC)OC)n1
active: [1] 7.6 µM | [5] 9.28 µM
inactive: [6] | [3] | [4]

COP(=S)(OC)Oc1ccc([N+](=O)[O-])c(C)c1
active: [1] 3.97 µM | [6] 5.37 µM
inactive: [3] | [4] | [18]

CCNC(=O)NC(=O)C(C#N)=NOC
inactive: [10] | [1] | [6] | [7] | [8]
active: [9] 77 µM | [4] 32.4 µM

CC(C)C1(C)N=C(c2ncccc2C(=O)O)NC1=O (stereo not given)
inactive: [2] | [6] | [7] | [8] | [4] | [13] | [14] | [15] | [16]
